# From ChEMBL document CHEMBL4513216, “Probing the Open Global Health Chemical Diversity Library for Multistage-Active Starting Points for Next-Generation Antimalarials” (ACS Infect Dis, 2020)
# About 8,600 (12%) of roughly 69,000 compounds showed an effect of 50% or more. The sample holds strong results, similar compounds and a random draw of the others, so the mix is not that of the screen.
# Test system: Plasmodium berghei
# Test: Screen against P. berghei liver stage (PbLuc), transformed with Luciferase, at 10uM
# Type: functional, HepG2
# Conditions: tested at 10 uM
row,Compound,INHIBITION [%]
1,Cc1ccc(-c2cn[nH]c2C2CCCN(c3ccnc(C)n3)C2)cc1 (centres undefined),65.3
2,CC(C)c1nnc2n1CCN(C(C(N)=O)c1ccc(F)cc1)C2 (centres undefined),20
3,CCc1noc(CNCCn2cc(C)cn2)n1,-9.37
4,Cc1nc(-c2cccnc2)ncc1C(=O)N1CCCC(N(C)C)CC1 (centres undefined),21.6
5,c1cncc(COCc2nnc3n2CCN(Cc2cccs2)C3)c1,-8.94
6,COc1ccc(CN2C[C@H]3CN(Cc4ccncc4)C(=O)[C@H]3C2)cc1,22.3
7,N#Cc1ccc(NC2CCN(c3ncccn3)CC2)cc1Cl,28.7
8,CCc1ccc2nc(-c3cnn(C)c3)cc(C(=O)N3CCCC3)c2c1,7.3
9,CN1Cc2ccccc2CC2(CCN(C(=O)N3CCOCC3)CC2)C1=O,26.5
10,Cc1noc(C)c1CNC(C(=O)N1CCOCC1)C(C)C (centres undefined),22.2
11,Cc1cccc(CN2C[C@@H]3CN(C(=O)C4CC=CC4)C[C@@H]3C2=O)n1,14.9
12,O=C(N1CCOCC1)N1CCN(c2ccnc3ccsc23)CC1,5.76
13,O=C(c1ncccn1)N1C[C@H]2CCC[C@@]2(COCC2CCOCC2)C1,0
14,CC(=O)N1CCCCC1c1nnc2n1CCNC2 (centres undefined),38.3
15,CC(NC(=O)NCc1ccc(Cl)cc1)c1ccccn1 (centres undefined),13.5
16,CC(CNC(=O)N1CCNC(=O)CC1)Cc1cccs1 (centres undefined),51.1
17,c1ccc(-c2nc(CN3CCn4c(nnc4C4CC4)C3)co2)cc1,-40.2
18,Cc1ccc(CN(CCCN2CCOCC2)Cc2[nH]cnc2C)o1,-18.9
19,c1cncc(CN2CCCn3nnc(CN4CCCC4)c3C2)c1,-19.8
20,Cc1ccnc(NCc2ccccc2N2CCOCC2)n1,46.3
21,CCc1noc(C(C)N(C)CC(=O)Nc2ccc(Br)cc2C)n1 (centres undefined),74
22,Cc1nn(C)c(N(C)C)c1CNCCS(C)(=O)=O,-21.915
23,CN(C(=O)c1ccccn1)c1nnc(C2CCOC2)s1 (centres undefined),-13.745

row,Compound,INHIBITION [%]
1,O=S1(=O)c2ccccc2C(O)CN1CCO (centres undefined),-5.77
2,CCOc1ncccc1NC(=O)NC1CCN(C(C)=O)CC1,5.7
3,COc1ccc(CN2CCC3(CC2)CC(CC(=O)NC(C)C)CO3)cc1 (centres undefined),18.6
4,COc1cc(NC2CCN(C3CCS(=O)(=O)CC3)CC2)ncn1,-15
5,N#Cc1ccccc1OCCN1CCN(C(=O)C2CCCC2)CC1,65.6
6,CCN(Cc1ccncc1)C1CCCN(Cc2ccc(F)cc2Cl)C1 (centres undefined),62.4
7,Cc1cnn(CC2CCCN2Cc2cc(=O)n3ccccc3n2)c1 (centres undefined),28.3
8,O=C(CCN1CCOCC1)NC1CCCN(CC2CCCCC2)C1 (centres undefined),1.37
9,Cc1nc(C)c(C(C)NCc2c(C)nn(CC(C)C)c2N(C)C)s1 (centres undefined),50
10,COc1nc(C)ccc1CNC(=O)NC(c1ncc(C)s1)C1CC1 (centres undefined),-21.1
11,CCN1CC[C@@]2(C(=O)N(C)C)CCN(S(=O)(=O)c3ccccc3)CC[C@@H]12,-89.8
12,CN1CCN(c2ccc(NCc3ccsc3)cn2)CC1,69.3
13,Cc1cc(C(=O)NC2(c3cccc(F)c3)CCOCC2)no1,20.6
14,O=C(c1ccco1)N1CCC2(CCCN(c3ncccn3)C2)C1 (centres undefined),77.4
15,Cc1cc(F)ccc1N1CCCC(Nc2nccn3cnnc23)C1=O (centres undefined),25.4
16,N#CC1(C(=O)N2CCCN(c3nccs3)CC2)CCCC1,7.305
17,Cc1cc(C)n(CC2CCCCN2CC(=O)Nc2nccs2)n1 (centres undefined),77.6
18,CC(C)N1CCc2c(C#N)c(NCc3ccco3)n3cnnc3c2C1,37.1
19,Cc1cc(C2NC(=O)CN2Cc2ccc(Br)cc2)cc(C)c1O (centres undefined),60.4
20,COc1ccc(CN2C[C@H]3C[C@H](CN(C)C)O[C@H]3C2)cc1,28.4
21,COc1ccc(C(=O)NCc2cc(N3CCOCC3)ncn2)o1,8.11
22,Cc1cc(CN(CCCO)c2ccccc2)on1,56.5
23,Cc1cnccc1CN(C)Cc1c[nH]nc1-c1ccc(F)cc1F,18.6

row,Compound,INHIBITION [%]
1,Cc1nc(N)sc1C(=O)N[C@H]1CN(CCO)C[C@@H]1C1CC1,12
2,CN([C@@H]1CC[C@@H](N2CCOCC2)[C@@H]1O)S(=O)(=O)c1ccccc1,3
3,CC(NC(=O)CCn1cncn1)c1nnc2n1CCCCC2 (centres undefined),39.2
4,COCCC(=O)N1CCCC(CCc2ccc(F)c(F)c2)C1 (centres undefined),4.97
5,CC(=O)N1CC(C)CN(C(=O)c2cscn2)c2ccccc21 (centres undefined),-5.26
6,CCCN1CCC(NC(=O)c2ccc(F)cc2I)CC1,46.8
7,O=C(NC1CC1)[C@@H]1C[C@@H]2CCN(Cc3ccoc3)C[C@@H]2O1,49.4
8,CN(C)CCn1ccnc1C1CCN(c2cc(N)nc(N)n2)CC1,50.5
9,COc1cccc(CNC(=O)CCOc2ccccc2C)c1,2.43
10,CCNC(=O)[C@@H]1C[C@H](N)CN1Cc1ccc(-c2cc[nH]n2)o1,61.9
11,O=S(=O)(C1CC1)N1C[C@@H]2CN(Cc3cccs3)CCO[C@@H]2C1,34.3
12,OCc1cc2ccccc2nc1N1CCCC1,16.8
13,CC(Nc1cccc2c1OCCO2)C(=O)NC(N)=O (centres undefined),-45.2
14,O=C([C@@H]1CN(Cc2nccs2)C[C@H]2OCC[C@H]21)N1CCOCC1,14
15,C[C@H](c1ccc(F)cc1)n1c(C2CCC2)n[nH]c1=O,-6.59
16,CCN1CCN(c2ncc3c(=O)n(Cc4ccco4)ccc3n2)CC1,67.5
17,CCOCC1CC2(CCN(C(=O)c3cscn3)CC2)CO1 (centres undefined),9.63
18,CCN1CC2(CC1=O)CN(Cc1ccco1)CCN(C(=O)N(C)C)C2 (centres undefined),5.14
19,COc1ccccc1NC(=O)CCNC(=O)c1ccoc1,-37.8
20,O=C(NCc1nnc2ccccn12)N1CCOC(c2ccsc2)C1 (centres undefined),32
21,Cc1cccc(Nc2cccc(C3CCCN(Cc4ncc[nH]4)C3)n2)n1 (centres undefined),64.1
22,CC(=O)N1CCC1c1cc(N2CCSCC2)nc(C)n1 (centres undefined),29.5
23,O=C(CN1CCCC1c1nc(-c2ccccc2)no1)N1CCOCC1 (centres undefined),-21.8
